In the library only some 3.8% were active in any assay of this set; here they are far more common.
ATXN2 expr inh – reduces ATXN2 reporter expression in HEK-293 cells; HEK-293 ATXN2-luciferase reporter, luminescence, 24 h; Potency, µM (top dose mostly 57 µM), for inactives: at the highest dose activity change, negative = inhibition, most hits filed as inhibitors; 0.72% of 360,000 active; AID 1745845; note: % is set by controls: 0 for no effect and ±100 for the full control effect; nearly all actives have a fitted effect of over 55% in size
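ATXN2-luciferase reporter cells (luciferase flanked by upstream and downstream ATXN2 gene portions) were treated 24 h at 37 °C with compounds at up to 57 uM. SteadyGlo luminescence gave expression; GF-AFC fluorescence gave viability.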
Nrf2 block – Nrf2 pathway inhibition | A549 ARE-Fluc reporter, luciferase luminescence, 18-24 h | Potency, µM (top dose mostly 46 µM), inactives show top-dose activity change, negative = inhibition, hits mostly inhibitors | 2.1% of 360,000 active | AID 504444; note: % is set by controls: 0 for no effect and ±100 for the full control effect; nearly all actives have a fitted effect of over 60% in size
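Quantitative HTS in A549 cells stably bearing an antioxidant response element-firefly luciferase construct. Inhibition of Nrf2-driven transcription was scored by luminescence after 18-24 h of compound exposure at 37 °C.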
ATXN viability – viability counter-screen for ATXN expression inhibitors; S2 cells (HEK-293 line with an ATXN2-luciferase reporter) viability, CellTiter-Fluor protease fluorescence, 24 h; Potency, µM (titrated, usually from 56.7 µM), usual class: cytotoxic; 0.49% of 400,000 active; AID 651635; note: nearly all actives have a fitted effect of over 40% in size
TGFb inhibitor – inhibitors of TGF-b signaling; HepG2 CAGA-GFP TGF-b/SMAD3 reporter, GFP fluorescence, 18 h; TGF-beta stimulated, 500 pg/mL final; Potency, µM (highest dose often 46.1 µM), without a hit: at the highest dose activity, negative = inhibition, most hits filed as inhibitors; 1.2% of 410,000 active; AID 588855; note: % is set by controls: 0 for no effect and ±100 for the full control effect; nearly all actives have a fitted effect of over 65% in size
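HEPG2 CAGA-GFP reporter cells (1000/well, DMEM with 1% FBS) received compounds, then recombinant TGF-beta at 500 pg/mL final for 18 hours at 37 degrees C. Per-cell GFP summed per well was normalised to unstimulated and stimulated DMSO controls before curve fitting.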
A549 tox – A549 cytotoxicity, counter-screen for Nrf2 inhibitors | AID 504648 | A549 ARE-Fluc cells, CellTiter-Fluor viability, 18-24 h | 0.16% of 390,000 active | Potency, µM (series often up to 46 µM), for the others: at the top dose activity change, negative = cytotoxicity, usual class: inhibitors; note: % is set by controls: 0 for no effect and ±100 for the full control effect
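A549 ARE_Fluc cells in 5% FBS OPTI-MEM were exposed to compounds in concentration-response for 18-24 h at 37 deg C. Viability was read by CellTiter-Fluor fluorescence (Ex 405/Em 525) after 30 min, before the luciferase read.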
HepG2 tox – kills HepG2 cells in TGF-b inhibitor counter-screen | HepG2 CAGA-GFP viability, ATP luminescence, 18 h | Potency, µM (highest dose often 46.1 µM), for inactives: at the highest dose activity change, negative = cytotoxicity, most hits filed as cytotoxic | 0.76% of 410,000 active | AID 588856
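CellTiter-Glo luminescence gave cytotoxicity after 18 hours at 37 degrees C. The cells were HepG2 CAGA-GFP in 1% FBS DMEM, stimulated with 500 pg/mL TGF-beta after compound addition. %Activity was normalised to no-cell wells (complete cell-killing) and DMSO (no toxicity), and curves were fitted and classified.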
The depositor's hits bear a star; i = inactive; ? = inconclusive; nt = not tested or not shown; [ ] = another dose, or the depositor's remark. Calls come from the whole dose curve; as a rule, active = well fitted curve in the direction sought with a large enough effect; inconclusive = small, poorly fitted or top-dose-only effect, or another doubt; inactive = no such curve, though single readings can be large; an effect the other way counts as inactive or inconclusive. Potency is the fitted concentration of half-maximal effect.

SMILES	ATXN2 expr inh	Nrf2 block	ATXN viability	TGFb inhibitor	A549 tox	HepG2 tox
C=C1C(=O)OC2C1CCC(C)C1C=CC(=O)C12C (stereo unspecified)	?	?	?	?	-8%	-1%
CCN(CC)S(=O)(=O)c1ccc2c(c1)c(=O)c(C(=O)NCc1ccccc1Cl)cn2C	-9%	-30%	i	-40%	-4%	5.6µM*
Cc1nc(=S)c2c([nH]1)-c1ccccc1CC21CCCCC1	-6%	?	i	0%	?	-62%
O=C(Nc1ccc(N2CCOCC2)cc1)c1csc([C@H]2C[C@H](O)[C@@H](CO)O2)n1	11%	nt	i	-20%	nt	-5%
CC(=O)Nc1ccc(S(=O)(=O)N2CCN(c3cc4c(cc3[N+](=O)[O-])n(C)c(=O)n4C)CC2)cc1	49%	16µM*	i	?	4%	2%
CCOc1ccc(NC(=O)Cn2c(=O)c(CNc3ccc(OC)cc3)cc3ccc(OC)cc32)cc1	12%	0%	i	7%	0%	2%
CC(C)Oc1ccc(CN=C(N)N=C(N)N)cc1Cl	-2%[11.3 µM]	15µM*	i	-11%	-17%	-16%
CC(=O)N1CCCC(C)(C(=O)Nc2cccc(OC(C)C)c2)C1 (stereo unspecified)	14%	nt	i	16%	nt	1%
Cc1ccc(S(=O)(=O)Nc2ccc(Cl)cc2)cc1NC(=O)c1cc2c(s1)CCCC2	-14%	?	?	13µM*	?	-36%
Cc1ccc(Cc2cnc(NC(=O)/C(C#N)=C/c3ccc(-c4ccc([N+](=O)[O-])cc4)o3)s2)cc1	16µM*	-6%	nt	-5%	-11%	-8%
CCN1CCC(N(Cc2ccc(F)cc2)C(=O)Nc2cccc(C(F)(F)F)c2)CC1	28µM*	0%	i	?	-10%	-96%
CCc1ccc2c(c1)/C(=C/C(=O)c1cccs1)C(=O)N2	?	-12%	nt	?	-19%	11µM*
OCCN1CCN(C2CCC(c3ccc(F)cc3)c3ccc(F)cc32)CC1 (stereo unspecified)	25µM*	?	?	20µM*	2%	i
CCCC(=O)NC(c1ccc(Cl)cc1Cl)c1ccc2cccnc2c1O (stereo unspecified)	?	23µM*	i	?	-18%	-18%
COc1ccc(C2=Nn3c(nnc3-c3ccccc3C)SC2)cc1	nt	13%	nt	nt	-13%	nt
COc1cc2c(C(=O)N3CCN(c4cccc(C(F)(F)F)c4)CC3)cn(CC(C)C)c(=O)c2cc1OC	?	nt	?	11µM*	2%	-27%
O=c1c(Cl)cc(Cl)nn1-c1ccccc1	?	-14%	nt	?	-4%	18µM*
COc1ccc(CNC(=O)C2CCCN(S(=O)(=O)c3ccc4c(c3)CCCN4C(C)=O)C2)cc1 (stereo unspecified)	0%	21µM*	i	-14%	0%	-21%
Cc1ccc(NC(=O)CN(C)S(=O)(=O)c2cccc3nsnc23)cc1C	44%	-3%	i	-31%	2%	4%
COCCCNC(=O)C1Cc2cc(S(=O)(=O)N3CCCC3)ccc2N1C(C)=O (stereo unspecified)	5%	?	i	3%	-2%	-2%
COc1ccccc1-c1cc(C(=O)Nc2c(C)nn(Cc3ccc(Cl)cc3)c2C)no1	?	18µM*	?	?	?	-25%
O=C(Nc1nc2cc3c(cc2s1)OCO3)c1ccco1	?	?	i	-18%	0%	-39%
CCOC(=O)c1c(NC(=O)c2cc3n(n2)C(C(F)(F)F)CC(c2cccs2)N3)sc(C)c1C (stereo unspecified)	-14%	-14%	?	2%	-14%	-15%
CCOc1ccc(N=Cc2c(C)[nH]n(-c3nc4ccccc4[nH]3)c2=O)cc1	-36%	?	i	-22%	9%	2.5µM*
FC(F)(F)c1nnc2c(Sc3ccc(Cl)cc3)nc3ccccc3n12	?	?	i	?	-21%	-54%
SMILES	ATXN2 expr inh	Nrf2 block	ATXN viability	TGFb inhibitor	A549 tox	HepG2 tox
CCCN(CCC)Cc1cc(=O)oc2cc(C)c(C)cc12	2%	nt	i	?	nt	-3%
COc1ccc(NC(=O)CSc2nc3ccccc3n2CC(=O)N2CCCC(C)C2)cc1 (stereo unspecified)	0%	nt	?	0%	-14%	-10%
O=C(NNC(=O)c1ccc(NC(=O)c2ccccc2)cc1)c1ccc(F)cc1	3%	-9%	i	5%	-3%	0%
Cc1nc(-c2ccc(F)cc2)c(CC(=O)N(C)CC(=O)Nc2ccc(Cl)c(C(F)(F)F)c2)s1	?	?	i	18µM*	?	-82%
CC(C)OC(=O)c1c(NC(=O)C2c3ccccc3Oc3ccccc32)sc2c1CCCC2	-2%	6%	i	0%	-4%	5%
CCc1ccc(-c2cc(C)no2)cc1S(=O)(=O)N1CCN(c2ccccc2)CC1	-23%	-1%	i	-26%	14%	-13%
COc1ccc(NC(=O)c2sc3nc4c(c(-c5ccc(OC)cc5)c3c2N)C(=O)CC(C)(C)C4)cc1	1%	-21%	?	0%	-10%	-6%
COc1cc(-c2cnc3c(NC(C)=O)cc(-c4ccc(N5CCN(C)CC5)cc4)cn23)cc(OC)c1OC	14µM*	nt	nt	-7%	nt	-78%
COc1ccccc1CNC(=O)c1cc2c(s1)-c1ccccc1OC2	-13%	15%	i	-8%	0%	-11%
S=C1SC2(CCCCCC2)NC2=C1CCCCC2	nt	nt	nt	-23%	nt	-34%
Cc1ccc(Cn2nc(C)c(NC(=O)c3cc(-c4ccc5c(c4)OCO5)on3)c2C)cc1	?	?	?	-21%	?	11µM*
O=C(NCc1ccccc1Cl)c1ccc(Cn2c(=O)c3cccn3c3cccnc32)cc1	nt	-15%	nt	-22%	0%	-16%
CCOc1ccc(N2C(=O)c3[nH]nc(-c4ccccc4)c3C2c2ccc(O)c(OC)c2)cc1 (stereo unspecified)	?	nt	?	?	-5%	-25%
COc1ccccc1Nc1nn2c(=O)c3ccc(C(=O)NCCc4ccccc4)cc3nc2s1	nt	18µM*	nt	2.2µM*	8.2µM*	3.2µM*

Screens from PubChem.
